The text below walks through data of the antibiotic and cytotoxicity screens of Wong et al. (2023).

The campaign covered roughly 39,000 compounds. About 3,300 (8.5%) were called active. This excerpt belongs to a sample that is enriched for actives.

The subject of the experiment is HepG2. The experiment can be described thus: cytotoxicity call (relative viability < 0.9). As to conditions: 10 µM.
Consider `O=c1[nH]nc2ccccn12`, for which the cytotoxicity call was “inactive”.

As to `C[C@@H]1CN([C@H](C)CO)C(=O)c2cc(NC(=O)Nc3cccc4ccccc34)ccc2O[C@@H](C)CCCCO[C@@H]1CN(C)S(=O)(=O)c1cn(C)cn1`, the cytotoxicity call is “inactive”.

For `COc1ccc(NC(=O)N(C)C[C@@H]2OCCCC[C@H](C)Oc3ccc(NS(=O)(=O)c4ccc(OC)cc4)cc3C(=O)N([C@H](C)CO)C[C@H]2C)cc1`, the cytotoxicity call is “inactive”.

In the case of `CCCN1C[C@@H](C)[C@H](OC)CN(C)C(=O)c2cc(NS(=O)(=O)c3cn(C)cn3)ccc2OC[C@@H]1C`, the cytotoxicity call is “inactive”.

Consider `C[C@H]1CN([C@@H](C)CO)C(=O)Cc2cc(NS(=O)(=O)c3ccccc3)ccc2O[C@H]1CN(C)CC1CC1`, for which the cytotoxicity call is “inactive”.

Consider `C[C@H](CO)N1C[C@H](C)[C@H](CN(C)Cc2ccc(-c3ccccc3)cc2)Oc2ccc(NC(=O)Cc3cn(C)c4ccccc34)cc2CC1=O`, for which the cytotoxicity call is “inactive”.

`C=CCC[C@@H](Cc1ccc(F)cc1)C(=O)OC[C@@H](Cc1ccccc1)NC(=O)[C@H](CC=C)CC(=O)N[C@@H](CO)Cc1ccccc1`: the cytotoxicity call is “inactive”.

Turning to `C[C@@H]1CN([C@H](C)CO)C(=O)c2cc(NC(=O)CCC(F)(F)F)ccc2O[C@@H](C)CCCCO[C@H]1CN(C)Cc1ccncc1`, the cytotoxicity call is “inactive”.

In the case of `C[C@@H]1CN([C@@H](C)CO)C(=O)c2cc(NS(=O)(=O)c3ccc(F)cc3)ccc2O[C@@H](C)CCCCO[C@@H]1CN(C)Cc1ccc(C(F)(F)F)cc1`, the cytotoxicity call was “inactive”.

Turning to `O=c1[nH]c2ccc(F)cc2nc1O`, the cytotoxicity call is “inactive”.

For `Cc1noc(C)c1NC(=O)Nc1ccc2c(c1)C(=O)N([C@@H](C)CO)C[C@@H](C)[C@H](CN(C)S(=O)(=O)c1cccs1)OCCCC[C@@H](C)O2`, the cytotoxicity call is “inactive”.

In the case of `C[C@H]([C@H](C)N1CC(=O)NC(=O)C1)N1CC(=O)NC(=O)C1`, the cytotoxicity call was “inactive”.

As to `Cc1ccc(=O)n(CC(=O)O)n1`, the cytotoxicity call was “inactive”.

For the molecule `Cc1cccc(NC(=O)Nc2ccc3c(c2)C(=O)N(C)[C@H]2CC[C@H](CC(=O)NCc4ccccc4Cl)O[C@H]2CO3)c1`, the cytotoxicity call is “inactive”.

`Cc1ccc(S(=O)(=O)Nc2cccc3c2O[C@H](CN(C)C(=O)Nc2cccc4ccccc24)[C@@H](C)CN([C@H](C)CO)C3=O)cc1`: the cytotoxicity call was “inactive”.

For the molecule `C[C@H](CO)N1C[C@H](C)[C@@H](CN(C)C(=O)Nc2ccc(C(F)(F)F)cc2)Oc2c(NC(=O)Nc3ccccc3)cccc2C1=O`, the cytotoxicity call is “inactive”.

As to `Cc1cccc(NC(=O)C(C)C)c1`, the cytotoxicity call is “inactive”.

As for `C[C@@H]1CN([C@@H](C)CO)S(=O)(=O)c2ccc(C#CC3(O)CCCC3)cc2O[C@@H]1CN(C)C(=O)c1cccnc1`, the cytotoxicity call is “inactive”.

Regarding `COc1ccc(NC(=O)Nc2ccc3c(c2)CC(=O)N([C@H](C)CO)C[C@@H](C)[C@@H](CN(C)S(=O)(=O)c2cn(C)cn2)O3)cc1`, the cytotoxicity call was “inactive”.

As for `C[C@H]1CCCCO[C@@H](CN(C)S(=O)(=O)c2ccccc2)[C@@H](C)CN([C@@H](C)CO)C(=O)c2cc(NC(=O)NC3CCCCC3)ccc2O1`, the cytotoxicity call is “inactive”.

With `CC(=O)Oc1ccc(O)cc1`, the cytotoxicity call was “active”.

Turning to `C[C@@H]1CN([C@H](C)CO)C(=O)c2cc(NC(=O)Nc3cccc4ccccc34)ccc2O[C@@H]1CN(C)Cc1ccc(-c2ccccc2)cc1`, the cytotoxicity call was “active”.

For `CC(C)NC(=O)N(C)C[C@@H]1OCCCC[C@H](C)Oc2ccc(NC(=O)Nc3ccc(F)cc3)cc2C(=O)N([C@@H](C)CO)C[C@H]1C`, the cytotoxicity call was “inactive”.

With `C[C@@H]1CN([C@H](C)CO)C(=O)c2cc(NC(=O)Cc3cn(C)c4ccccc34)ccc2O[C@@H]1CN(C)Cc1ccc(C(F)(F)F)cc1`, the cytotoxicity call was “active”.

Take `Cc1ccc(S(=O)(=O)Nc2ccc3c(c2)CC(=O)N([C@H](C)CO)C[C@@H](C)[C@H](CN(C)Cc2ccncc2)O3)cc1`: the cytotoxicity call is “inactive”.

Consider `O=C(NCCCN1CCOCC1)[C@H]1[C@H](CO)[C@H]2Cn3c(cccc3=O)[C@@H]1N2C(=O)NC1CCCC1`, for which the cytotoxicity call was “inactive”.

On to `C[C@@H]1CCCCO[C@@H](CN(C)S(C)(=O)=O)[C@H](C)CN([C@@H](C)CO)C(=O)c2cc(NS(=O)(=O)c3cn(C)cn3)ccc2O1`, for which the cytotoxicity call was “inactive”.

For the molecule `COc1ccc(S(=O)(=O)N(C)C[C@@H]2Oc3ccc(NC(=O)NC(C)C)cc3CC(=O)N([C@H](C)CO)C[C@@H]2C)cc1`, the cytotoxicity call is “inactive”.

Regarding `C[C@@H]1CN([C@H](C)CO)C(=O)c2cc(NC(=O)c3ccccc3)ccc2O[C@@H](C)CCCCO[C@@H]1CN(C)CC1CCCCC1`, the cytotoxicity call is “inactive”.

Turning to `C[C@@H]1CN([C@@H](C)CO)C(=O)c2cccc(NC(=O)Nc3ccccc3)c2O[C@H]1CN(C)Cc1ccc(-c2ccccc2)cc1`, the cytotoxicity call was “inactive”.

For the molecule `N=C(N)Nc1nc(=O)c2ccccc2[nH]1`, the cytotoxicity call was “inactive”.

For `C[C@H](CO)N1C[C@H](C)[C@H](CN(C)Cc2ccc(C(F)(F)F)cc2)OCCCC[C@H](C)Oc2ccc(NC(=O)c3ccccc3)cc2C1=O`, the cytotoxicity call was “inactive”.

As for `N=C1CCCN1Cc1[nH]c(=O)[nH]c(=O)c1Cl`, the cytotoxicity call was “inactive”.

In the case of `O=C(C[C@@H]1C[C@@H]2c3cc(NC(=O)C4CCOCC4)ccc3O[C@@H]2[C@@H](CO)O1)NCc1cc(F)ccc1F`, the cytotoxicity call is “inactive”.

For `O=C(O)CN(CCN(CC(=O)O)CC(=O)O)CC(=O)O.[Na+].[Na+]`, the cytotoxicity call was “inactive”.

Regarding `C=CC[C@@H](CC(=O)N[C@@H](CO)Cc1ccccc1)C(=O)NC[C@@H](OC(=O)[C@@H](CC=C)Cc1ccc(F)cc1)c1ccccc1`, the cytotoxicity call is “inactive”.

For the molecule `Cn1c(S(=O)(=O)CC(N)=O)nc2ccccc21`, the cytotoxicity call is “inactive”.

Regarding `C[C@H](CO)N1C[C@H](C)[C@H](CN(C)Cc2ccc(C(=O)Nc3ccccc3N)cc2)Oc2c(NC(=O)Nc3ccc(F)cc3)cccc2C1=O`, the cytotoxicity call was “inactive”.

Regarding `C[C@@H]1CCCCO[C@H](CN(C)Cc2ccc(Cl)c(Cl)c2)[C@@H](C)CN([C@H](C)CO)C(=O)c2cc(NS(=O)(=O)c3ccc(Cl)cc3)ccc2O1`, the cytotoxicity call is “active”.

Regarding `COc1ccc(CN(C)C[C@@H]2OCCCC[C@H](C)Oc3ccc(NS(=O)(=O)c4cccs4)cc3C(=O)N([C@H](C)CO)C[C@@H]2C)cc1`, the cytotoxicity call was “inactive”.

On to `Cc1ccc(S(=O)(=O)Nc2ccc3c(c2)C(=O)N([C@H](C)CO)C[C@H](C)[C@H](CN(C)C(=O)Nc2c(C)noc2C)OCCCC[C@@H](C)O3)cc1`, for which the cytotoxicity call was “inactive”.

With `C[C@@H]1CCCCO[C@H](CN(C)Cc2ccc(Cl)c(Cl)c2)[C@@H](C)CN([C@H](C)CO)C(=O)c2cc(NC(=O)Nc3ccc(F)cc3)ccc2O1`, the cytotoxicity call was “active”.

With `C[C@H](CO)N1C[C@H](C)[C@@H](CN(C)Cc2cccc(C(F)(F)F)c2)OCc2ccccc2-c2ccccc2C1=O`, the cytotoxicity call is “inactive”.

Consider `C[C@@H]1CN([C@@H](C)CO)C(=O)c2cc(NC(=O)Nc3ccc4c(c3)OCO4)ccc2O[C@@H](C)CCCCO[C@H]1CN(C)C(=O)Nc1ccc(C(F)(F)F)cc1`, for which the cytotoxicity call was “inactive”.

Take `C[C@@H]1CN([C@H](C)CO)C(=O)Cc2cc(NC(=O)C3CCCCC3)ccc2O[C@@H]1CN(C)Cc1ccc(-c2ccccc2)cc1`: the cytotoxicity call was “active”.

In the case of `C[C@@H]1CN([C@H](C)CO)C(=O)Cc2cc(NS(=O)(=O)c3ccc(Cl)cc3)ccc2O[C@H]1CN(C)Cc1ccc(Oc2ccccc2)cc1`, the cytotoxicity call was “active”.

For `Cc1noc(C)c1NC(=O)Nc1cccc2c1O[C@H](CN(C)S(C)(=O)=O)[C@H](C)CN([C@@H](C)CO)C2=O`, the cytotoxicity call was “inactive”.

With `C=CCN1C(=O)[C@@]2(O[C@@H](CCO)[C@H]([Si](C)(C)c3ccc(OC)cc3)[C@H]2C)c2cc(NC(=O)[C@H](C)O)ccc21`, the cytotoxicity call is “inactive”.

With `Clc1ccc(COC(Cn2ccnc2)c2ccc(Cl)cc2Cl)cc1.O=[N+]([O-])O` (configuration not stated), the cytotoxicity call is “active”.

`C[C@H](CO)N1C[C@H](C)[C@H](CN(C)S(=O)(=O)c2cccs2)Oc2ccc(NC(=O)Nc3cccc4ccccc34)cc2CC1=O`: the cytotoxicity call is “inactive”.

Take `COCCN(C)C(=O)c1ccc2nnc([C@H]3CN(S(C)(=O)=O)CCN3C)n2c1`: the cytotoxicity call is “inactive”.

For the molecule `CCS(=O)(=O)N1C[C@]2(CCN(CC2)S(=O)(=O)c2cn(cn2)C)c2c([nH]c3cc(ccc23)OC)[C@@H]1CO`, the cytotoxicity call was “inactive”.

In the case of `C[C@@H]1CN([C@@H](C)CO)C(=O)c2cc(NC(=O)Nc3ccc4c(c3)OCO4)ccc2O[C@@H](C)CCCCO[C@H]1CN(C)Cc1ccc(Cl)c(Cl)c1`, the cytotoxicity call was “inactive”.

In the case of `O=C(Nc1ccccc1)Nc1ccccc1`, the cytotoxicity call is “inactive”.

`COc1cccnc1N`: the cytotoxicity call is “inactive”.

For `C[C@@H]1CN([C@H](C)CO)C(=O)c2c(c3ccccc3n2C)-c2ccccc2CO[C@@H]1CN(C)Cc1ccccc1`, the cytotoxicity call is “active”.

On to `COc1ccc(CN(C)C[C@@H]2Oc3ccc(NC(=O)CCCN(C)C)cc3C(=O)N([C@H](C)CO)C[C@H]2C)cc1`, for which the cytotoxicity call was “inactive”.

With `C[C@H]1CN([C@@H](C)CO)C(=O)Cc2cc(NC(=O)CCN3CCOCC3)ccc2O[C@@H]1CN(C)S(=O)(=O)c1ccccc1`, the cytotoxicity call was “inactive”.

For the molecule `C[C@@H]1CN([C@H](C)CO)C(=O)c2cc(NC(=O)Nc3ccc(C(F)(F)F)cc3)ccc2O[C@@H](C)CCCCO[C@@H]1CN(C)Cc1ccc2c(c1)OCO2`, the cytotoxicity call was “active”.

As for `COc1ccc(NC(=O)Nc2ccc3c(c2)C(=O)N([C@@H](C)CO)C[C@H](C)[C@H](CN(C)C(=O)Nc2ccc4c(c2)OCO4)OCCCC[C@H](C)O3)cc1`, the cytotoxicity call is “inactive”.

Consider `Cc1noc(C)c1NC(=O)Nc1ccc2c(c1)CC(=O)N([C@@H](C)CO)C[C@@H](C)[C@@H](CN(C)CC1CC1)O2`, for which the cytotoxicity call was “inactive”.

With `COc1ccc(NC(=O)Nc2ccc3c(c2)C(=O)N([C@@H](C)CO)C[C@H](C)[C@H](CN(C)Cc2ccncc2)OCCCC[C@H](C)O3)cc1`, the cytotoxicity call was “inactive”.

In the case of `c1ncc(CC2CCNCC2)[nH]1`, the cytotoxicity call is “inactive”.

For `CC(C)(C)C(=O)OCOP(=O)(OCOC(=O)C(C)(C)C)C(C)(Oc1ccc(O)cc1)P(=O)(OCOC(=O)C(C)(C)C)OCOC(=O)C(C)(C)C`, the cytotoxicity call was “active”.

For the molecule `C[C@H]1CN([C@@H](C)CO)C(=O)c2cc(NS(=O)(=O)c3ccc(F)cc3)ccc2O[C@@H]1CN(C)Cc1ccc(Cl)c(Cl)c1`, the cytotoxicity call is “active”.

As for `CO[C@@H]1[C@@H](O[C@@H]2O[C@H](C)[C@@H](O[C@H]3C[C@@](C)(O)[C@@H](O)[C@H](C)O3)[C@H](N(C)C)[C@H]2O)[C@@H](CC=O)C[C@@H](C)[C@@H](O[C@H]2CC[C@H](N(C)C)[C@@H](C)O2)/C=C/C=C/C[C@@H](C)OC(=O)C[C@H]1O`, the cytotoxicity call was “inactive”.

For the molecule `O=C(C[C@H]1CC[C@H]2[C@@H](COC[C@@H](O)CN2C(=O)Nc2ccc(C(F)(F)F)cc2)O1)NCCc1ccncc1`, the cytotoxicity call was “inactive”.
